{
  "source": "PubChem BioAssay (NCATS)",
  "note": "Results filed as inconclusive are left out. The source made the active and inactive calls. Unless noted, the call rests on the fitted dose curve; in most records, active means well fitted curve in either direction with a large enough effect (not every such curve was filed as active); inconclusive means small, poorly fitted or top-dose-only effect, or another doubt; inactive means flat fitted curve, though single readings scatter.",
  "data": [
    {"target": "Lysosomal acid glucosylceramidase (Homo sapiens) (UniProt P04062)", "sequence (P04062 whole entry, looked up)": "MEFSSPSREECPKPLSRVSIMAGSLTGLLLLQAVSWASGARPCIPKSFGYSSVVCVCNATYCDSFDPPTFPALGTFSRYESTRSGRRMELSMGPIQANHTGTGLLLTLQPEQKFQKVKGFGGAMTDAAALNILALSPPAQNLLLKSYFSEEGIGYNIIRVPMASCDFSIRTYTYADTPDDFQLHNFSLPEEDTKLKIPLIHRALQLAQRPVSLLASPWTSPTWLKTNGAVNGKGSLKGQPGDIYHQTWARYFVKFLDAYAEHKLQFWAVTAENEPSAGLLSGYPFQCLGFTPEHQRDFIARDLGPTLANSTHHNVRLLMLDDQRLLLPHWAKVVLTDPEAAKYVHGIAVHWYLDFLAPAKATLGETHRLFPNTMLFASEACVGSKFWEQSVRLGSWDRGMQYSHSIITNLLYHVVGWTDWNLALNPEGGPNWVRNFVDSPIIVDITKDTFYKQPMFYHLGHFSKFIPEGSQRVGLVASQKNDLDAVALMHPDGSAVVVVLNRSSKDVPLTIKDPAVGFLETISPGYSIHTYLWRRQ", "experiment": "Glucocerebrosidase-p2 (AID 348; in the data active means potency below about 10 µM; further: potency means the concentration at half of the fitted maximal effect)", "details": "purified GBA, blue fluorogenic substrate, 40 min", "in_short": "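Normal human glucocerebrosidase (0.2 nM) with blue fluorogenic substrate (80 uM final) in citrate/phosphate pH 5.9 with 10mM sodium taurocholate, 0.01% tween-20; 40 min RT, NaOH/glycine stop; fluorescence Ex 365/Em 440; AC50 from a titration from 0.6 nM upwards.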", "values": [
      {"smiles": "Cc1cnc(CNc2ncncc2-c2ccc(N(C)C)cc2)cn1", "Potency": "> 11.4 µM (inactive)"},
      {"smiles": "Cc1cnc(CNc2cc(-c3ccccc3Cl)ncn2)cn1", "Potency": "> 11.4 µM (inactive)"},
      {"smiles": "CN(C)C(=O)c1ccc(-c2cc(N(C)Cc3ccco3)ncn2)cc1", "Potency": "> 11.4 µM (inactive)"},
      {"smiles": "COc1ccc(CNc2nc(-c3cccc(C#N)c3)nc3ccccc23)c(OC)c1", "Potency": "> 11.4 µM (inactive)"},
      {"smiles": "CCNc1ncc2nc(CCc3ccccc3)c(=O)n(Cc3ccc(F)cc3)c2n1", "Potency": "> 11.4 µM (inactive)"},
      {"smiles": "CS(=O)(=O)Nc1cccc(-c2ccc3ncnc(N4CCOCC4)c3c2)c1", "Potency": "> 11.4 µM (inactive)"},
      {"smiles": "COc1cccc(Cn2c(=O)c(CCc3ccccc3)nc3cnc(N4CCOCC4)nc32)c1", "Potency": "> 11.4 µM (inactive)"},
      {"smiles": "COc1ccccc1CNc1ccnc(-c2c(C)noc2C)n1", "Potency": "> 11.4 µM (inactive)"},
      {"smiles": "CNc1nc(-c2cccc(C#N)c2)nc2ccccc12", "Potency": "> 11.4 µM (inactive)"},
      {"smiles": "COc1cccc(-c2nc(NCCNC(C)=O)c3ccccc3n2)c1", "Potency": "> 11.4 µM (inactive)"},
      {"smiles": "COc1ccccc1CNc1ncnc2ccc(-c3ccc4c(c3)OCO4)cc12", "Potency": "> 11.4 µM (inactive)"},
      {"smiles": "N#CCCn1c(=O)c(-c2ccc(F)cc2)nc2cnc(N3CCNCC3)nc21", "Potency": "> 11.4 µM (inactive)"},
      {"smiles": "COc1cccc(-c2nccc(NCc3ccccc3OC)n2)c1", "Potency": "> 11.4 µM (inactive)"},
      {"smiles": "Cc1noc(C)c1-c1nc(NC2CC2)c2ccccc2n1", "Potency": "> 11.4 µM (inactive)"},
      {"smiles": "COc1ccccc1-c1cc(NCc2cnc(C)cn2)ncn1", "Potency": "> 11.4 µM (inactive)"},
      {"smiles": "COc1cccc(Nc2ncc3nc(-c4ccc(Cl)cc4)c(=O)n(C[C@H]4CCCO4)c3n2)c1", "Potency": "> 11.4 µM (inactive)"},
      {"smiles": "CN(Cc1ccco1)c1cc(-c2cccc(C#N)c2)ncn1", "Potency": "> 11.4 µM (inactive)"}
    ]},
    {"system": "not listed separately", "experiment": "AP1 Signaling Pathway (AID 357);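 further: ME-180 reporter cells stimulated with EGF at its EC50 level; on the % scale 0 is the no-effect control and ±100 the full control effect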", "details": "ME-180 AP-1-bla reporter, EGF-induced, beta-lactamase ratio, 5 h; at 7.69 µM (top of the series) unless noted", "in_short": "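First, ME-180 AP-1-bla cells were cultured overnight at 37 °C in low-serum Opti-MEM. Next, titrated compounds with EC50 EGF were incubated 5 hours. Finally, CCF4 was added for 2.5 hours and the 460/530 nm ratio recorded.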", "values": [
      {"smiles": "Cc1cnc(CNc2cc(-c3cccnc3)ncn2)cn1", "activity change, negative = inhibition": "-14.2% (inactive)"},
      {"smiles": "CS(=O)(=O)Nc1cccc(-c2cc(Nc3ccccc3)ncn2)c1", "activity change, negative = inhibition": "-27.9% (inactive)"},
      {"smiles": "CCNc1ncc2nc(-c3ccc(OC)cc3)c(=O)n(CCc3ccccc3)c2n1", "activity change, negative = inhibition": "107% [activator] (active)"},
      {"smiles": "COc1ccccc1CNc1cc(-c2ccccc2Cl)ncn1", "activity change, negative = inhibition": "-13.2% (inactive)"},
      {"smiles": "O=c1c(-c2cccc(Cl)c2)nc2cncnc2n1-c1ccccc1", "activity change, negative = inhibition": "-18.9% (inactive)"},
      {"smiles": "CN(Cc1ccco1)c1ncncc1-c1ccccc1C(F)(F)F", "activity change, negative = inhibition": "13.8% (inactive)"},
      {"smiles": "COc1ccc2[nH]cc(CCNc3ccnc(-c4c(C)noc4C)n3)c2c1", "activity change, negative = inhibition": "-4.62% (inactive)"},
      {"smiles": "CN(Cc1ccco1)c1nc(-c2ccoc2)nc2ccccc12", "activity change, negative = inhibition": "-25.1% (inactive)"},
      {"smiles": "COc1ccccc1CNc1cc(-c2ccccc2C(F)(F)F)ncn1", "activity change, negative = inhibition": "-11.1% (inactive)"},
      {"smiles": "N#CCCn1c(=O)c(-c2cc(F)cc(F)c2)nc2cnc(Nc3ccccc3)nc21", "activity change, negative = inhibition": "9.43% (inactive)"},
      {"smiles": "Cc1ccccc1-c1ccc2ncnc(NCc3cccnc3)c2c1", "activity change, negative = inhibition": "-2.6% (inactive)"},
      {"smiles": "Cc1cnc(CNc2ncncc2-c2ccc(N(C)C)cc2)cn1", "activity change, negative = inhibition": "3.22% (inactive)"},
      {"smiles": "Cc1cnc(CNc2cc(-c3ccccc3Cl)ncn2)cn1", "activity change, negative = inhibition": "2.27% (inactive)"},
      {"smiles": "CCNc1ncc2nc(CCc3ccccc3)c(=O)n(C[C@H]3CCCO3)c2n1", "activity change, negative = inhibition": "-23.9% (inactive)"},
      {"smiles": "COc1cccc(Cn2c(=O)c(-c3cccc(C#N)c3)nc3cnc(N4CCOCC4)nc32)c1", "activity change, negative = inhibition": "0.3% (inactive)"},
      {"smiles": "CN(C)C(=O)c1ccc(-c2cc(N(C)Cc3ccco3)ncn2)cc1", "activity change, negative = inhibition": "-8.02% (inactive)"},
      {"smiles": "CN(C)C(=O)c1ccc(-c2cncnc2Nc2ccc(F)cc2)cc1", "activity change, negative = inhibition": "-12.8% (inactive)"},
      {"smiles": "COc1ccccc1CNc1ccnc(-c2c(C)noc2C)n1", "activity change, negative = inhibition": "18% (inactive)"},
      {"smiles": "CNc1nc(-c2cccc(C#N)c2)nc2ccccc12", "activity change, negative = inhibition": "-15.2% (inactive)"},
      {"smiles": "COc1ccccc1CNc1ccnc(-c2ccccc2OC)n1", "activity change, negative = inhibition": "-0.503% (inactive)"},
      {"smiles": "COc1cccc(-c2nccc(NCc3ccccc3OC)n2)c1", "activity change, negative = inhibition": "-18.4% (inactive)"},
      {"smiles": "Cc1noc(C)c1-c1nc(NC2CC2)c2ccccc2n1", "activity change, negative = inhibition": "13.4% (inactive)"},
      {"smiles": "COc1ccccc1-c1cc(NCc2cnc(C)cn2)ncn1", "activity change, negative = inhibition": "5.08% (inactive)"},
      {"smiles": "COc1cccc(Nc2ncc3nc(-c4ccc(Cl)cc4)c(=O)n(C[C@H]4CCCO4)c3n2)c1", "activity change, negative = inhibition": "-20.5% (inactive)"},
      {"smiles": "CN(Cc1ccco1)c1cc(-c2cccc(C#N)c2)ncn1", "activity change, negative = inhibition": "-7.22% (inactive)"}
    ]}
  ]
}
